FPRL1 ligand: binds the human formylpeptide receptor-like-1 FPRL1. P25090. FPRL1-expressing cells, fluorescent ligand binding inhibition, flow cytometry. 24,000 compounds, 0.3% hits. inhibition, % (test concentration not listed)
Target sequence (P25090 whole entry, looked up): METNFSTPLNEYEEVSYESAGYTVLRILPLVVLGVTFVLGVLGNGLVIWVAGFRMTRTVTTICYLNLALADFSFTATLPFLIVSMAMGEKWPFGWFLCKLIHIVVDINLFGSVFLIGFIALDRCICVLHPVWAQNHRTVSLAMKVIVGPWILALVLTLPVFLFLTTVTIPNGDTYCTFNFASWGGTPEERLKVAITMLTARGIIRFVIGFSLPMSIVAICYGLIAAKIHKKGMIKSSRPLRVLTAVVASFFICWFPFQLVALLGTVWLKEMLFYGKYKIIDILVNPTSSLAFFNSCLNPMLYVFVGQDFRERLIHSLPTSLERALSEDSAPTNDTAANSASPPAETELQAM
FPR ligand: binds the human formylpeptide receptor FPR. P21462. FPR-expressing cells, fluorescent ligand binding, flow cytometry. inhibition, % (concentration not given with the values). 24,000 compounds, 0.74% hits
Target sequence (P21462 whole entry, looked up): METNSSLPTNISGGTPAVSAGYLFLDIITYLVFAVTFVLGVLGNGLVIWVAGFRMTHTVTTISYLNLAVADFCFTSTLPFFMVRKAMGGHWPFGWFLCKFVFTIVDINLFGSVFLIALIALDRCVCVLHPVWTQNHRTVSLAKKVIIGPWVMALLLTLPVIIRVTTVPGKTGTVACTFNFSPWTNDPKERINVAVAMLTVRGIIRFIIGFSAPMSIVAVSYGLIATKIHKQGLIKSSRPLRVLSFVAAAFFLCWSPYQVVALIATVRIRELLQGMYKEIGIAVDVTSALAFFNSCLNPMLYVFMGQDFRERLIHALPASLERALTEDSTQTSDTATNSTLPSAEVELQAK
26S disassembly: blocks ATP-dependent breakdown of the yeast 26S proteasome; anti-FLAG beads, GFP-proteasome disassembly, flow cytometry; 24,000 compounds, 0.2% hits; inhibition of disassembly, % (test concentration not listed);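 active means inhibition of disassembly above about 33%, limit read from the data; inconclusive means likely self-fluorescent, control bead median signal at least 40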;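 further: higher percent means more bead fluorescence retained so stronger block of disassembly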
VLA-4 antagonist: inhibitors of LDV-FITC ligand binding to Mn2+-activated human VLA-4 integrin; P13612; Jurkat cells, LDV-FITC binding with Mn2+, flow cytometry; 100% = Mn2+-driven binding gain fully reversed; inhibition, % at 10 µM (by protocol); 24,000 compounds, 0.2% hits;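 active means inhibition above 50%; inconclusive means compound itself fluorescent, judged against control cell fluorescence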
VLA-4 allo ag: allosterically activates the human VLA-4 integrin; P13612; Jurkat cells, LDV-FITC binding, flow cytometry; activation, % at 10 µM (by protocol); 24,000 tested, under 10 active;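 active means fluorescent ligand binding to cells raised by more than 40% of the manganese-induced maximum; inconclusive means compound's own fluorescence above 85% of the ligand control signal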
Autofluor Jurkat: counter-screen for VLA-4 integrin: compound autofluorescence in Jurkat cells | fluorescence ratio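 (tested at 10 µM compound in the well)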 | flow cytometry; stronger effect = higher value; 1 = vehicle-only cell background | 24,000 compounds, 0.61% hits;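 active means fluorescence ratio above 2.44, which is 1 plus 3 SD of all ratios; inconclusive means signal too bright to measure linearly, ratio around 10 or more; inactive means fluorescence ratio below 2.44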;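 further: green fluorescence of cells measured with 488 nm excitation and 530 nm emission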
Hits are given with their value. In the library only some 1.9% were active in any assay of this set; here they are far more common. Unless noted, no stated cut-off is given here; in the data, active means inhibition above about 30%; inconclusive means no clear call, values can overlap the other calls; inactive means below that.

What do the screens show for `CC(C)Cn1c(=O)c(C2=NS(=O)(=O)c3ccccc3N2)c(O)c2ccccc21`?
FPRL1 ligand: inactive; FPR ligand: inactive; 26S disassembly: inactive; VLA-4 antagonist: 59; VLA-4 allo ag: inactive; Autofluor Jurkat: inactive

Results for O=C(NC1CCCC1)c1sc(=S)n2c1[nH]c(=O)c1ccccc12 ?
FPRL1 ligand: inactive; FPR ligand: 95; 26S disassembly: inactive; VLA-4 antagonist: inconclusive; VLA-4 allo ag: inconclusive; Autofluor Jurkat: inactive

What do the screens show for `O=C(Cn1cc2c(n1)CCCCC2)N1CCc2ccccc21`?
FPRL1 ligand: inactive; FPR ligand: inactive; 26S disassembly: inactive; VLA-4 antagonist: inactive; VLA-4 allo ag: inactive; Autofluor Jurkat: inactive

How did CCC(C)NC(=O)C1=C(C)C(=O)OC12CCC(C)CC2 (centres undefined) do in these assays?
FPRL1 ligand: inactive; FPR ligand: inactive; 26S disassembly: inactive; VLA-4 antagonist: inactive; VLA-4 allo ag: inactive; Autofluor Jurkat: inactive

What do the screens show for `O=C(NCCN1CCOCC1)NC1(C(F)(F)F)Oc2ccc(Cl)cc2O1` (centres undefined)?
FPRL1 ligand: inactive; FPR ligand: 66.5; 26S disassembly: inactive; VLA-4 antagonist: inactive; VLA-4 allo ag: inactive; Autofluor Jurkat: inactive

How did COc1cccc(-c2nc(-c3ccc(NC(=O)Cc4ccccc4OC)cc3)no2)c1 do in these assays?
FPRL1 ligand: inactive; FPR ligand: inactive; 26S disassembly: inactive; VLA-4 antagonist: inactive; VLA-4 allo ag: inactive; Autofluor Jurkat: inactive

What do the screens show for `COc1ccc(-c2nc(-c3ccc(NC(=O)c4ccc(Br)o4)cc3)no2)cc1OC`?
FPRL1 ligand: 50; FPR ligand: 43; 26S disassembly: inactive; VLA-4 antagonist: inactive; VLA-4 allo ag: inactive; Autofluor Jurkat: inactive

Results for Cc1ccc(/C(O)=C2\C(=O)C(=O)N(CC(C)O)C2c2ccc(N(C)C)cc2)cc1 (centres undefined) ?
FPRL1 ligand: inactive; FPR ligand: 36

What do the screens show for `CC(C)(C)OC(=O)N1CC=C2C(C#N)=C(N)C(C#N)(C#N)C(c3cccs3)C2C1` (centres undefined)?
FPRL1 ligand: inactive; FPR ligand: inactive; 26S disassembly: inactive; VLA-4 antagonist: inconclusive; VLA-4 allo ag: inconclusive; Autofluor Jurkat: inactive

Results for CCc1nn2c(=O)cc(CSc3nc4sc5c(c4c(=O)n3C)CCCC5)nc2s1 ?
FPRL1 ligand: inactive; FPR ligand: inactive; 26S disassembly: inactive; VLA-4 antagonist: inactive; VLA-4 allo ag: inactive; Autofluor Jurkat: inactive

How did COc1cc(C2C(C(=O)c3ccc(C)o3)=C(O)C(=O)N2c2cc(C)on2)cc(Br)c1O (centres undefined) do in these assays?
FPRL1 ligand: inactive; FPR ligand: inactive; 26S disassembly: inactive; VLA-4 antagonist: inactive; VLA-4 allo ag: inactive; Autofluor Jurkat: inactive

What do the screens show for `CCOC(=O)N1CCC(NC(=O)c2cc(C(=O)Nc3ccc(OC)c(OC)c3)ccc2CO)CC1`?
FPRL1 ligand: 33.7; FPR ligand: inactive; 26S disassembly: inactive; VLA-4 antagonist: inconclusive; VLA-4 allo ag: inactive; Autofluor Jurkat: inactive

Results for O=C1c2ccccc2-c2nc3ncnn3c(-c3ccccc3Cl)c21 ?
FPRL1 ligand: inactive; FPR ligand: inactive; 26S disassembly: inactive; VLA-4 antagonist: inconclusive; VLA-4 allo ag: inconclusive; Autofluor Jurkat: 3.7

How did CC(=O)c1c(C)nc(-c2ccc(Cl)cc2)nc1N=CN(C)C do in these assays?
FPRL1 ligand: inactive; FPR ligand: inactive; 26S disassembly: inactive; VLA-4 antagonist: inconclusive; VLA-4 allo ag: inconclusive; Autofluor Jurkat: 3.2

How did COc1ccc(C(=O)N2CCN(C3CCCCC3)CC2)c(OC)c1 do in these assays?
FPRL1 ligand: inactive; FPR ligand: inactive; 26S disassembly: inactive; VLA-4 antagonist: inactive; VLA-4 allo ag: inactive; Autofluor Jurkat: inactive

What do the screens show for `COC(=O)C1=C(C)N=c2s/c(=C/c3cccs3)c(=O)n2C1c1cccs1` (centres undefined)?
FPRL1 ligand: inactive; FPR ligand: inactive; 26S disassembly: 110; VLA-4 antagonist: inactive; VLA-4 allo ag: inactive; Autofluor Jurkat: inactive

Results for COc1cc(C2C(C(=O)c3ccco3)=C(O)C(=O)N2c2cc(C)on2)cc(Br)c1O (centres undefined) ?
FPRL1 ligand: 31; FPR ligand: 39

Results for Cc1cc(NC(=O)c2cc(C3CC3)on2)no1 ?
FPRL1 ligand: inactive; FPR ligand: inactive; 26S disassembly: inactive; VLA-4 antagonist: inactive; VLA-4 allo ag: inactive; Autofluor Jurkat: inactive

What do the screens show for `O=C(Cn1nc(-c2ccc3c(c2)OCCO3)ccc1=O)Nc1ccc(N2CCOCC2)cc1`?
FPRL1 ligand: inactive; FPR ligand: inactive; 26S disassembly: inactive; VLA-4 antagonist: 96; VLA-4 allo ag: inactive; Autofluor Jurkat: inactive

Results for COC(=O)C1=C(NC(=O)c2ccc(C)c(C)c2)CCS1 ?
FPRL1 ligand: inactive; FPR ligand: inactive; 26S disassembly: inactive; VLA-4 antagonist: inactive; VLA-4 allo ag: inactive; Autofluor Jurkat: inactive

Results for CCCOc1ccc(C(CC(=O)O)NC(=O)c2ccc3c(c2)OCO3)cc1 (centres undefined) ?
FPRL1 ligand: inactive; FPR ligand: inactive; 26S disassembly: inactive; VLA-4 antagonist: 88; VLA-4 allo ag: inactive; Autofluor Jurkat: inactive

Results for CCN(C(=O)c1coc(=O)c2ccccc12)c1cc(OC)ccc1OC ?
FPRL1 ligand: inactive; FPR ligand: inactive; 26S disassembly: inactive; VLA-4 antagonist: inconclusive; VLA-4 allo ag: inconclusive; Autofluor Jurkat: inactive

What do the screens show for `CCOC(=O)C1CCN(C(=O)c2cnn3c(C)cc(C)nc23)CC1`?
FPRL1 ligand: inactive; FPR ligand: inactive; 26S disassembly: inactive; VLA-4 antagonist: inconclusive; VLA-4 allo ag: inconclusive; Autofluor Jurkat: inactive

Results for Cc1cccc(N2CCN(C(=O)Cn3nc(Cc4ccncc4)c4ccccc4c3=O)CC2)c1C ?
FPRL1 ligand: inactive; FPR ligand: inactive; 26S disassembly: inactive; VLA-4 antagonist: inactive; VLA-4 allo ag: inactive; Autofluor Jurkat: inactive

How did COc1ccc(-c2c(C)oc3c(CN4CCN(CCO)CC4)c(O)ccc3c2=O)cc1OC do in these assays?
FPRL1 ligand: inactive; FPR ligand: 31

How did O=c1ccc2cc3c([nH]c4ccc(Br)cc43)oc-2c1O do in these assays?
FPRL1 ligand: inactive; FPR ligand: inactive; 26S disassembly: inactive; VLA-4 antagonist: inconclusive; VLA-4 allo ag: inconclusive; Autofluor Jurkat: 6.56

How did FC(F)(F)c1ccc(N2CCOCC2)c(Nc2nc3ccccc3n3cnnc23)c1 do in these assays?
FPRL1 ligand: inactive; FPR ligand: inactive; 26S disassembly: inactive; VLA-4 antagonist: inconclusive; VLA-4 allo ag: inconclusive; Autofluor Jurkat: 2.7

How did Cc1cc(N2C(=O)C(O)=C(C(=O)c3ccco3)C2c2cccnc2)no1 (centres undefined) do in these assays?
FPRL1 ligand: 30; FPR ligand: inactive

How did COc1ccc(CCN2C(=O)C(O)=C(C(=O)c3ccco3)C2c2cccs2)cc1OC (centres undefined) do in these assays?
FPRL1 ligand: 31; FPR ligand: 82

How did COc1ccc(C2/C(=C(/O)c3ccccc3)C(=O)C(=O)N2CC(C)O)c(OC)c1 (centres undefined) do in these assays?
FPRL1 ligand: inactive; FPR ligand: 42; 26S disassembly: inactive; VLA-4 antagonist: inconclusive; VLA-4 allo ag: inconclusive; Autofluor Jurkat: inactive

Screening results (PubChem BioAssay)
